PubChem BioAssay AID736 (The Scripps Research Institute Molecular Screening Center, 2007)
Out of some 97,000 compounds screened, about 210 (0.22%) were called active. No stated cut-off is given here; in the data, active means inhibition above about 45%; inactive means the rest. The list comes from a sample in which actives are over-represented; it also holds similar structures and randomly drawn compounds.

These molecules were tested against Sphingosine 1-phosphate receptor 2 (Homo sapiens) (UniProt O95136) (assay: human S1P2 receptor antagonists, primary screen, cell-based (AID 736;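 further: CRE beta-lactamase reporter cells expressing human S1P2 stimulated with S1P; 0% = agonist at EC80 alone and 100% = agonist plus reference antagonist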)). Conditions: cell-based S1P2 antagonist assay, at 5 µM, active compounds read high.
Chain of Sphingosine 1-phosphate receptor 2 (Homo sapiens) (O95136 whole entry, looked up): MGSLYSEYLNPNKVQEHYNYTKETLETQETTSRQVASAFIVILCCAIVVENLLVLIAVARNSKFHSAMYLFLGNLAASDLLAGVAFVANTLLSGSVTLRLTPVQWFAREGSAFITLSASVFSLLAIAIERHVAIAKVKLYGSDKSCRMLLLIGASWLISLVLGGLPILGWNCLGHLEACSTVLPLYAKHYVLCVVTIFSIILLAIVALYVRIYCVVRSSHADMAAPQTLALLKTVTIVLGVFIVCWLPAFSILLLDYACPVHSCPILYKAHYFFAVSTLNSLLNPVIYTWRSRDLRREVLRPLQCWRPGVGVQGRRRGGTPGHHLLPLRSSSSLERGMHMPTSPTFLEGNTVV

Row | Structure (SMILES) | inhibition
1 | Cc1cc(C)cc(OCC(=O)NNC(=O)c2cc3ccccc3oc2=O)c1 | -16.6% (inactive)
2 | CC(=O)Oc1ccc(C(C)=O)c2c1OCCO2 | -13% (inactive)
3 | CSc1nc(N(C)NC(=O)c2cccc(C)c2)c2ccccc2n1 | 5.9% (inactive)
4 | Cc1noc(COc2ccccc2OCc2onc(C)c2Cl)c1Cl | -6.44% (inactive)
5 | COc1ccc(NC(=O)/C(Cl)=C(/Cl)S(=O)Cc2ccc(C)cc2)cn1 (centres undefined) | 98.7% (active)
6 | O=C(Nc1ccc2oc(-c3ccc4ccccc4c3)nc2c1)c1cccs1 | 7.93% (inactive)
7 | O=C(CSc1nnnn1-c1ccccc1)NCc1ccco1 | -4.03% (inactive)
8 | CCN(CC)S(=O)(=O)c1ccc(N2CCOCC2)c(C(=O)O)c1 | 0.01% (inactive)
9 | Cc1ccc(CNC(=O)c2ccccc2CCc2ccccc2)cc1 | -23.4% (inactive)
10 | COc1ccc(OC)c(NC(=O)c2cnn(-c3ccccc3Cl)c2NC(=O)c2ccco2)c1 | -6.97% (inactive)
11 | Cc1nc2ccccc2cc1OCc1ccc(F)cc1 | 56.8% (active)
12 | CC(=O)c1ccc2c(c1)c1ccccc1n2CC(C)C | -13.4% (inactive)
13 | O=C(Nc1nnc(CCOCCOCCc2nnc(NC(=O)c3ccco3)s2)s1)c1ccco1 | 0.16% (inactive)
14 | Cc1ccc(CN(C(=O)c2sc3ccccc3c2Cl)C2CCS(=O)(=O)C2)cc1 (centres undefined) | 15.7% (inactive)
15 | Cc1nn(C(C)CC(=O)O)c(C)c1C (centres undefined) | -0.29% (inactive)
16 | C=C(C)C(=O)Nc1cccc(C(C)=O)c1 | -17.2% (inactive)
17 | Cc1nn(Cc2ccc(F)cc2)c(C)c1NC(=O)c1noc2c1CCc1ccccc1-2 | 2.56% (inactive)
18 | Cc1onc(-c2ccccc2Cl)c1C(=O)OCC(=O)c1ccccc1 | -10% (inactive)
19 | CC(NC(=O)C1CCC(CNc2c(N3CCOCC3)c(=O)c2=O)CC1)c1ccccc1 (centres undefined) | 4.51% (inactive)
20 | Cc1cc(=O)[nH]c(SCc2cccc(F)c2)n1 | -28.1% (inactive)
21 | Cc1[nH]n(-c2ccc(Cl)cc2)c(=O)c1/C=N/n1c(C)nc2ccccc2c1=O | 2.28% (inactive)
22 | O=C(NC(Nc1nc2ccc([N+](=O)[O-])cc2s1)(C(F)(F)F)C(F)(F)F)c1ccccc1 | 97.3% (active)

Row | Structure (SMILES) | inhibition
23 | COc1ccc(N(CC(=O)N/N=C/c2cccc3c2OCCO3)S(=O)(=O)c2ccc(NC(C)=O)cc2)cc1 | 10.2% (inactive)
24 | O=C(Nc1nccs1)C1CCN(S(=O)(=O)c2ccc(Cl)c(C(F)(F)F)c2)CC1 | 13.1% (inactive)
25 | CCn1c2ccccc2c2cc(NC(=S)N3CCOCC3)ccc21 | 7.28% (inactive)
26 | CC1CC(C)CN(CC(=O)N2c3ccccc3CCc3ccccc32)C1 (centres undefined) | 3.76% (inactive)
27 | Cn1nc(C(F)(F)F)c2cc(NC(=O)OCC(C)(C)C)sc21 | -6.24% (inactive)
28 | Cc1cc([N+](=O)[O-])c(N2CCC[C@@H]2C(=O)O)c([N+](=O)[O-])c1 | 16.9% (inactive)
29 | CCOC(=O)c1c(NC(=O)c2ccc(N3CCOCC3)c([N+](=O)[O-])c2)sc(C)c1C | -6.51% (inactive)
30 | Cc1ccc(OCc2nnc(NC(=O)OCC(C)C)s2)cc1 | -11.9% (inactive)
31 | CN(C)c1ccc(NC(=S)N(CCc2ccccc2)C2CC(=O)N(c3c(Cl)cccc3Cl)C2=O)cc1 (centres undefined) | 14.5% (inactive)
32 | Cc1ccc(S(=O)(=O)c2ccc(Oc3ccccc3)cc2)cc1 | -7.17% (inactive)
33 | Cc1ccc(CN(N=Nc2nonc2N)c2nonc2N)c(C)c1 | -6.92% (inactive)
34 | CCOC(=O)C1C(=O)NCC1c1ccccc1 (centres undefined) | -4.06% (inactive)
35 | O=C(/C=C/c1cc2c(cc1Br)OCO2)NCc1ccc(Cl)cc1 | 12.8% (inactive)
36 | CC(C)NC(=O)NC(=O)COC(=O)c1ccc(NC(=O)CC#N)cc1 | -12.5% (inactive)
37 | CCCCCCCC(=O)NC(Nc1ccccc1OC)C(Cl)(Cl)Cl (centres undefined) | -5.42% (inactive)
38 | COc1ccc(-n2c(C)csc2=S)cc1 | -2.06% (inactive)
39 | N=c1c2c(-c3ccccc3)c(-c3ccccc3)oc2ncn1Cc1ccco1 | 2.42% (inactive)
40 | Cc1cc(N2CCN(Cc3ccc4c(c3)OCO4)CC2)n2ncnc2n1 | 13.4% (inactive)
41 | CCCNC(=S)N1CCC(NC(=O)C23CC4CC(CC(C4)C2)C3)CC1 | 22.7% (inactive)
42 | O=C(/C=C/Sc1ncn[nH]1)c1ccc(Cl)cc1 | 59.7% (active)
43 | COc1ccc2[nH]c(=O)c(CNc3ccc(C)c(C)c3)cc2c1 | 17.9% (inactive)
44 | CC(N)C12CC3CC(CC(O)(C3)C1)C2 (centres undefined) | -17.7% (inactive)

Row | Structure (SMILES) | inhibition
45 | COc1ccccc1NC(=O)/C=C/C(N)=O | -12.8% (inactive)
46 | COc1ccc(C(=O)Oc2cc(/C=N/NS(=O)(=O)c3ccc(C)cc3)ccc2OC)cc1 | 1.84% (inactive)
47 | O=c1cc(CN2CCN(c3cccc(Cl)c3)CC2)c2cc3c(cc2o1)CCCC3 | 2.36% (inactive)
48 | CCN1CCN(CCCCOc2ccccc2F)CC1 | -15.3% (inactive)
49 | CCN(c1ccccc1)S(=O)(=O)c1ccc(C(=O)Nc2nccs2)cc1 | -3.2% (inactive)
50 | COc1ccc(/C=C(\NC(=O)c2ccc(OC)c(OC)c2)C(=O)NCCc2c[nH]c3ccccc23)cc1 | 8.6% (inactive)
51 | Cc1ccc(-c2cc(C(=O)NCC3CCCO3)c3ccccc3n2)o1 (centres undefined) | 6.28% (inactive)
52 | CCN(CC)CCn1c2ccc(Cl)cc2c2nc(C)sc21 | -30.3% (inactive)
53 | COc1ccc(-c2noc(CSc3ccc(C)cc3)n2)cc1 | 8.11% (inactive)
54 | CCn1c(CNC(=O)c2ccccc2)nnc1SCC(=O)N1CCN(c2ccccc2)CC1 | 2.56% (inactive)
55 | FC(F)(F)c1nnc2ccc(N3CCN(c4ccccc4)CC3)nn12 | 0.81% (inactive)
56 | O=c1cc(N2CCN(Cc3ccccc3)CC2)c(-c2ccccc2)n[nH]1 | 11.6% (inactive)
57 | O=C(Cc1ccc(-n2c(=O)c3sccc3n(Cc3ccc(F)cc3)c2=O)cc1)NCc1ccco1 | 14.3% (inactive)
58 | Cc1ccc(-n2nc3cc(C)c(NC(=O)c4cccnc4)cc3n2)cc1 | 3.29% (inactive)
59 | O=C(NCCCCCCNC(=O)NCc1ccco1)NCc1ccco1 | -14.7% (inactive)
60 | Cc1cc2cc3c(N)[nH]nc3nc2cc1C | 6.72% (inactive)
61 | Cc1ccc(S/C(=N\S(=O)(=O)c2ccc(Cl)cc2)c2ccccc2)cc1 | -10.2% (inactive)
62 | Cc1cc(O)cc(O)c1C(=O)Cc1cnn(-c2ccccc2)c1 | -8.95% (inactive)
63 | Cc1nnc(SCc2nc3ccccc3nc2C)s1 | -20.9% (inactive)
64 | O=C(CSc1ncn[nH]1)Nc1ccnc2ccccc12 | 2.49% (inactive)
65 | CC1=C/C(=N\OS(=O)(=O)c2ccccc2)C=CC1=O | 82.9% (active)
66 | O=C1COc2ccc(NC(=O)N3CCN(c4ccc(F)cc4)CC3)cc2N1 | 9.28% (inactive)

Row | Structure (SMILES) | inhibition
67 | CC1(C)NC(=O)N(CCCCSc2ccc(Cl)cc2)C1=O | 11.3% (inactive)
68 | Cc1ccc(C(=O)/C=C/c2c(C)nn(-c3ccccc3)c2Cl)cc1 | -1.65% (inactive)
69 | O=C(O)c1cccnc1NC1CCCC1 | -6.46% (inactive)
70 | O=C(COc1ccc(Cl)cc1)NCCSc1ccccc1 | -5.9% (inactive)
71 | CCOC(=O)c1cc(C#N)c(N2CCCCC2)nc1-c1ccccc1 | 1.48% (inactive)
72 | CCOC(=O)c1cc2ccccc2nc1C | -7.13% (inactive)
73 | CCCCc1nnc(NC(=O)CS(=O)(=O)Cc2ccccc2)s1 | 11.7% (inactive)
74 | Cc1ccc(-c2nc(C)sc2CC(=O)O)cc1 | 10.8% (inactive)
75 | O=C(Cc1c(O)c2ccccc2[nH]c1=O)NCc1ccccc1 | 2.46% (inactive)
76 | O=C(CCNS(=O)(=O)c1ccccc1C(F)(F)F)NCc1ccc2c(c1)OCO2 | -42.1% (inactive)
77 | CCCCOC(=O)Cn1c(=O)n(CC(=O)OCCCC)c2cc(C)ccc21 | -1.39% (inactive)
78 | Cn1nc([N+](=O)[O-])nc1Sc1ccc(C(C)(C)C)cc1 | 1.08% (inactive)
79 | C=CCO/N=C(\C)c1c(O)c(C)c(-c2ccccc2)n(-c2ccccc2)c1=O | 1.26% (inactive)
80 | O=C(Nc1cccc2ncccc12)C(Cl)(Cl)Cl | 7.55% (inactive)
81 | CC(C)C(NC(=O)c1ccc(Cl)cc1)C(=O)O (centres undefined) | 18.8% (inactive)
82 | Cc1ccc(-c2cnc(NC(=O)CCC(=O)N(C)Cc3ccccc3)n2C)cc1 | 15.9% (inactive)
83 | CCOc1ccc(-n2c(N)c(C(=O)NCC3CCCO3)sc2=S)cc1 (centres undefined) | 1.44% (inactive)
84 | O=C1C(Cl)=C(N2CCOCC2)C(=O)N1c1ccccc1 | 11.4% (inactive)
85 | Cc1cc2nc(SCCN3CCOCC3)[nH]c2cc1C | 6.34% (inactive)
86 | Cc1nn(-c2ccccc2)c(Cl)c1C(=O)Nc1ccccc1 | -0.13% (inactive)
87 | COc1ccc(C2C(C(C)=O)=C(O)C(=O)N2Cc2cccnc2)cc1 (centres undefined) | 5.26% (inactive)
88 | O=C(Nc1cccc(-c2nc3ncccc3o2)c1)c1ccco1 | -19.4% (inactive)

Row | Structure (SMILES) | inhibition
89 | CNC(=O)/C(=C\C=C\c1ccccc1)NC(=O)c1ccc([N+](=O)[O-])cc1 | 10.7% (inactive)
90 | COCCn1c(C)cc(C2=NNC(=Nc3ccc(F)cc3)SC2)c1C | 8.96% (inactive)
91 | CCCCNC(=O)C1CCCNC1=O (centres undefined) | 0.22% (inactive)
92 | ONC(=Nc1ccccc1)c1ccccc1Cl | -2.09% (inactive)
93 | COC(=O)/C(NC(C)=O)=C(\C)c1ccc(Cl)cc1 | -17.7% (inactive)
94 | Cc1ccccc1-n1nc(C)c2cc(C(=O)NC3CC3)sc21 | 2.59% (inactive)
95 | Cc1c(C=O)c2ccccn2c1C(=O)c1ccncc1 | -13% (inactive)
96 | O=C(NCCN1CCN(Cc2ccccc2)CC1)c1cc2c(=O)[nH]c3ccccc3c2s1 | -27.2% (inactive)
97 | CCOC(=O)C(C)n1cnc2sc(C)c(C)c2c1=O (centres undefined) | -21.8% (inactive)
98 | COC(=O)CSc1nc(C)c2ccc(OC)cc2n1 | 7.81% (inactive)
99 | Cc1nn(C)cc1/C=N/NC(=O)c1sc2ccccc2c1Cl | -19.2% (inactive)
100 | O=C(NCN1CCN(CCO)CC1)c1cnccn1 | 4.69% (inactive)
101 | CCN(CC)C(=O)CSc1nnc(CNc2ccc(F)cc2)n1Cc1ccco1 | -21.8% (inactive)
102 | COc1ccc(Cc2nnc(SC)[nH]c2=O)cc1 | -19.6% (inactive)
103 | O=c1c2ccccc2c(-c2ccc(F)cc2)nn1-c1ccc(C(F)(F)F)cc1 | 8.3% (inactive)
104 | Clc1ccc(Cl)c(Oc2ccc(Oc3nc(Cl)ccc3Cl)cc2)n1 | -3.25% (inactive)
105 | CCN(CC)S(=O)(=O)c1cc([N+](=O)[O-])ccc1NNC(=O)Nc1ccccc1 | -2.47% (inactive)
106 | Cc1cccc(NC(=O)Cn2cc(C(=O)c3ccco3)c3ccccc32)c1 | 16.7% (inactive)
107 | O=C(NNC(=O)c1cccnc1)Nc1ccccc1 | 8.67% (inactive)
108 | CC(C)CC(=O)N1CCC(O)(CS(=O)(=O)Cc2ccccc2)CC1 | 5.12% (inactive)
109 | CCc1nnc(NC(=O)CSc2nc3ccccc3c(=O)n2CCCOC)s1 | 2.95% (inactive)
